Source: PubChem BioAssay (NCI)
About 79,000 compounds went through this panel and 15% of them were active in at least one assay; those are over-represented in the sample as a whole. Calls of active or inactive are those of the source. Rule as the data show it: active = growth inhibition above about 70%; inactive = the rest.

Columns and labels:
[1] = NCI Yeast Anticancer Drug Screen. Data for the rad52 strain (AID 147);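 also: 0% = growth of vehicle-treated control cultures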; settings: S. cerevisiae rad52 mutant growth inhibition, active compounds read high
How it was run: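 Screen used a yeast mutant impaired in DNA repair. After compound exposure, growth was measured. Values reflect inhibition compared with vehicle-treated cells.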

[2] = NCI Yeast Anticancer Drug Screen. Data for the wt1 strain (AID 149);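 also: 0% = growth of vehicle-treated wt1 cultures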; settings: S. cerevisiae wt1 strain (SPY 50644) growth inhibition, active compounds read high
How it was run: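 Measured: growth of wt1 yeast under compound versus vehicle treatment, reported as inhibition.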

[3] = NCI Yeast Anticancer Drug Screen. Data for the rad50EPP+ strain (AID 151);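 also: 0% = growth of vehicle-treated control cultures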; settings: S. cerevisiae rad50 mutant strain, active compounds read high
How it was run: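 Exposing the rad50EPP+ strain to each compound, growth was compared with vehicle-only cultures to give inhibition.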

[4] = NCI Yeast Anticancer Drug Screen. Data for the mgt1 strain (AID 153); settings: S. cerevisiae mgt1 mutant growth inhibition, active compounds read high
How it was run: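 Genetically defined yeast (mgt1) treated with compound; inhibition of growth expressed against vehicle-treated controls.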

[5] = NCI Yeast Anticancer Drug Screen. Data for the rad50 strain (AID 155);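 also: 0% = growth of vehicle-only cultures of the same strain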; settings: S. cerevisiae rad50 strain growth inhibition, active compounds read high
How it was run: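 Growth of the mutant yeast was measured after compound exposure and referenced to vehicle-treated cultures.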

[6] = NCI Yeast Anticancer Drug Screen. Data for the mec2-1 strain (AID 157); settings: S. cerevisiae mec2-1 strain, active compounds read high
How it was run: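 Readout is yeast growth inhibition, normalised to vehicle-treated controls, in the mec2-1 strain exposed to compound.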

[7] = NCI Yeast Anticancer Drug Screen. Data for the rad14 strain (AID 159);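 also: 0% = growth of vehicle-treated control cultures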; settings: S. cerevisiae rad14 strain growth inhibition, active compounds read high
How it was run: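 Here, inhibition of yeast growth was measured after compound exposure, using a strain with a genetic defect in DNA damage repair and vehicle-treated cultures as the reference.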

[8] = NCI Yeast Anticancer Drug Screen. Data for the CLN2oe strain (AID 163);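 also: 0% = growth of vehicle-only control cultures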; settings: S. cerevisiae CLN2oe strain, active compounds read high
How it was run: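 Values reflect how much compound exposure reduced yeast growth, referenced to vehicle-exposed cells. Assay organism is a strain with a defined genetic change affecting cell-cycle control.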

[9] = NCI Yeast Anticancer Drug Screen. Data for the cln2 rad14 strain (AID 165);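 also: 0% = growth equal to vehicle treated cultures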; settings: S. cerevisiae cln2 rad14 strain, active compounds read high
How it was run: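 Relative to vehicle controls, growth inhibition of compound-treated cln2 rad14 yeast was recorded.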

[10] = NCI Yeast Anticancer Drug Screen. Data for the bub3 strain (AID 167); settings: S. cerevisiae bub3 mutant strain, active compounds read high
How it was run: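 Whole-cell yeast assay. The mutant strain was incubated with compounds, and growth inhibition was determined by comparison with vehicle-treated cells.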

[11] = NCI Yeast Anticancer Drug Screen. Data for the wt2 strain (AID 169);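 also: 0% = growth of vehicle-treated yeast cultures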; settings: S. cerevisiae wt2 strain growth inhibition, active compounds read high
How it was run: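 Values express reduction in yeast growth under compound treatment, referenced to vehicle-treated cells.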

[12] = NCI Yeast Anticancer Drug Screen. Data for the mlh1 strain (AID 171);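 also: 0% = growth of vehicle-treated control cultures of the same strain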; settings: S. cerevisiae mlh1 strain growth inhibition, active compounds read high
How it was run: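 Steps: expose the defined-mutant yeast strain to compound; expose a parallel culture to vehicle; measure growth; express compound effect as inhibition relative to the vehicle culture.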

[13] = NCI Yeast Anticancer Drug Screen. Data for the sgs1 strain (AID 173);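 also: 0% = growth of vehicle-only control cultures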; settings: S. cerevisiae sgs1 mutant, active compounds read high
How it was run: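 Treat defined-mutant yeast with compound; measure growth; calculate inhibition relative to vehicle-treated cells.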

[14] = NCI Yeast Anticancer Drug Screen. Data for the mlh1 rad18 strain (AID 175); settings: S. cerevisiae mlh1 rad18 strain growth inhibition, active compounds read high
How it was run: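 Test agents were incubated with a yeast strain of defined genotype (DNA damage repair defect). Inhibition of growth was derived by comparison with vehicle-exposed cultures.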

[15] = NCI Yeast Anticancer Drug Screen. Data for the rad18 strain (AID 177); settings: S. cerevisiae rad18 mutant growth inhibition, active compounds read high
How it was run: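 A genetically defined yeast mutant impaired in DNA damage repair was treated with test compounds, then its growth was measured against cultures receiving vehicle alone.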

[16] = at 5.0 µM (retest, dose inferred, filed as 0.5)
[17] = at 50.0 µM (retest, dose inferred, filed as 5.0)

Measured: growth inhibition

O=C1Nc2ccc(Br)cc2C1=Nc1ccc2c(c1)OCO2
active: [10]; [17] 73% | [10]; at 100.0 µM 86%
inactive: [1]; at 1.2 µM 10% | [1]; at 3.7 µM 8% | [1]; at 11.0 µM 3% | [1]; at 33.0 µM 10% | [1]; at 100.0 µM 2% | [2]; at 1.2 µM -12% | [2]; at 3.7 µM -3% | [2]; at 11.0 µM -12% | [2]; at 33.0 µM -12% | [2]; at 100.0 µM 2% | [3]; at 1.2 µM -34% | [3]; at 3.7 µM -37% | [3]; at 11.0 µM -45% | [3]; at 33.0 µM -35% | [3]; at 100.0 µM -48% | [4]; at 1.2 µM -9% | [4]; at 3.7 µM -32% | [4]; at 11.0 µM -15% | [4]; at 33.0 µM -15% | [4]; at 100.0 µM -30% | [5]; at 1.2 µM -29% | [5]; at 3.7 µM -26% | [5]; [16] 47% | [5]; at 11.0 µM -27% | [5]; at 33.0 µM -27% | [5]; [17] 60% | [5]; at 50.0 µM -9.9% | [5]; at 100.0 µM -10% | [6]; at 1.2 µM -59% | [6]; at 3.7 µM -27% | [6]; [16] 41% | [6]; at 11.0 µM -54% | [6]; at 33.0 µM -58% | [6]; [17] 56% | [6]; at 50.0 µM -5.95% | [6]; at 100.0 µM -40% | [7]; at 1.2 µM -38% | [7]; at 3.7 µM -29% | [7]; at 11.0 µM -32% | [7]; at 33.0 µM -21% | [7]; at 100.0 µM -33% | [8]; at 1.2 µM 13% | [8]; at 3.7 µM 15% | [8]; at 11.0 µM 16% | [8]; at 33.0 µM 17% | [8]; at 100.0 µM 21% | [9]; [16] 32% | [9]; [17] 26% | [9]; at 50.0 µM 7.55% | [10]; at 1.2 µM -26% | [10]; at 3.7 µM -22% | [10]; [16] 30% | [10]; at 11.0 µM -17% | [10]; at 33.0 µM 2% | [10]; at 50.0 µM 52.5% | [11]; at 1.2 µM 0% | [11]; at 3.7 µM -21% | [11]; at 11.0 µM -22% | [11]; at 33.0 µM -34% | [11]; at 100.0 µM -27% | [12]; at 1.2 µM -8% | [12]; at 3.7 µM -13% | [12]; at 11.0 µM -24% | [12]; at 33.0 µM -30% | [12]; at 100.0 µM -27% | [13]; at 1.2 µM -31% | [13]; at 3.7 µM -21% | [13]; at 11.0 µM -30% | [13]; at 33.0 µM -37% | [13]; at 100.0 µM -27% | [14]; [16] 33% | [14]; [17] 54% | [14]; at 50.0 µM 6.7% | [15]; at 1.2 µM -36% | [15]; at 3.7 µM -34% | [15]; at 11.0 µM -42% | [15]; at 33.0 µM -44% | [15]; at 100.0 µM -29%
